Source: PubChem
The list is not random: actives were taken first. Their share in the collection is about 5.7%.
ClpP mod = qHTS Assay for Activators of ClpP; ATP-dependent Clp protease proteolytic subunit (Bacillus subtilis (strain 168)), P80244; purified B. subtilis ClpP, FRET peptide cleavage, 20 min; Potency, µM (doses to about 57.5 µM); hit rate 1.9% among 340,000; active = well fitted falling curve with a large enough effect; inconclusive = small, poorly fitted or top-dose-only effect; inactive = no such curve, though single readings can be large or run the other way; note: the source files actives as falling curves though it sought activators and does not explain the sign; nearly all actives have a fitted effect of over 65% in size
Target sequence (P80244 whole entry, looked up): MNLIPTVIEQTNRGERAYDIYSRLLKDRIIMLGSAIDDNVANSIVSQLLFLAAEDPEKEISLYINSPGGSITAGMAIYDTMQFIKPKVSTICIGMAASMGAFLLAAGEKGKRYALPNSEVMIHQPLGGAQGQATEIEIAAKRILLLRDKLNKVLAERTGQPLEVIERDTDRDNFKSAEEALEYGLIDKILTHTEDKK
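Buffer: 100 mM Tris/HCl pH8, 100 mM KCl, 0.05% low protease BSA, 2.5% glycerol, 0.01% Tween-20. ClpP 10 microg/mL final; 20 min RT; delta FRET normalized to ADEP and DMSO controls.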
D3 ag = activates the human D3 dopamine receptor; AID 652048; hit rate 0.58% among 410,000; D3R DiscoveRx beta-arrestin cells, luminescence, 90 min; P35462; max activation, %; in the data active = max activation above about 30%
Target sequence (P35462 whole entry, looked up): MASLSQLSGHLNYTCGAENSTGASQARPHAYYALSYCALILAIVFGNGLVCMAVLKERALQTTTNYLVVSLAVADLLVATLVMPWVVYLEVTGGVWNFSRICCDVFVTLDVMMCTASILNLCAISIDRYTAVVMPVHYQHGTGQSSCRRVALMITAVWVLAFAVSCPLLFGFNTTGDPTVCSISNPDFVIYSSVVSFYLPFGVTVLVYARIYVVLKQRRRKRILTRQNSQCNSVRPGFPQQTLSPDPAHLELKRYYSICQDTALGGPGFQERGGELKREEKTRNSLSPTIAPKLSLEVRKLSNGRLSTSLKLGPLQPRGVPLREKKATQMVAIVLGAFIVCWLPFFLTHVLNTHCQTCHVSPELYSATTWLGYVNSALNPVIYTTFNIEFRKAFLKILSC
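Agonist mode: compounds and dopamine controls were applied to plated cells for 90 min at 37 degrees C after an overnight attachment at 1500 cells/well. Luminescent read-out followed 30 - 60 minutes at room temperature with DiscoveRx detection reagent.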
GLP1R inv ag = GLP-1 receptor (human) inverse agonism. P43220. HEK293 GLP-1R CRE-luciferase, luminescence, 24 h; GLP-1R form is constitutively active. Potency, µM (series often up to 38.3 µM), usual class: inhibitors. hit rate 1.6% among 410,000; note: nearly all actives have a fitted effect of over 55% in size
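Readout was luciferase luminescence, measured 12 min after detection reagent at room temperature. Beforehand, GLP-1R reporter HEK293 cells had sat 12 h, then received compounds for 24 hr at 37 deg C.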
DRD3 antagonist = D3 dopamine receptor (human) antagonism | hit rate 2.5% among 360,000 | AID 652054 | max response, negative = inhibition, % | P35462 | D3R cells, DiscoveRx beta-arrestin luminescence, antagonist mode; stronger effect = lower value; in the data active = max response below about -50%; inconclusive = no clear call, values can overlap the other calls
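Cells expressing the human receptor were seeded at 1500 cells/well, incubated overnight at 37 degrees C in 5% CO2, then exposed to library compounds with dopamine controls for 90 minutes at 37 degrees C before luminescent detection.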
GLP1R ag = agonists of human GLP-1 receptor; hit rate 0.007% among 380,000; HEK293 GLP-1R CRE-luciferase, luminescence, 4-6 h; cells express a hypersensitive GLP-1R form; AID 624172; Potency, µM (highest dose often 45.6 µM), actives largely listed as activators
HEK293 tox = cytotoxic in the GLP-1 receptor inverse agonist counter-screen | HEK293 cAMP-luciferase reporter cells, luminescence, 24 h | Potency, µM (highest dose often 38.3 µM), most hits filed as inhibitors | hit rate 0.13% among 410,000 | AID 624418;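 note: loss of luciferase light is scored as toxicity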
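Step one: seed cells (200 cells/uL, DMEM with 10% Nu serum, 1% pen-strep). Step two: 12-hour incubation at 37 deg C. Step three: pin 23 nL compound, incubate 24 hr. Step four: add luciferase reagent, read luminescence 12 min later.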
Of the large screens only hits and unclear results are named; the others gave an inactive call. Unless noted, calls come from the whole dose curve; as a rule, active = well fitted curve in the direction sought with a large enough effect; inconclusive = small, poorly fitted or top-dose-only effect, or another doubt; inactive = no such curve, though single readings can be large; an effect the other way counts as inactive or inconclusive.

CCOC(=O)c1cc2c(=O)n3ccccc3nc2n(CCCOC)c1=NC(=O)c1ccncc1	none (no result: ClpP mod)
COc1cc(Cl)ccc1OC1(C)CCN(Cc2ccccc2OC(F)F)C1 (stereo not given)	GLP1R inv ag inconclusive, DRD3 antagonist inconclusive
COc1ccc(-c2ccc(NS(=O)(=O)c3ccccc3Cl)cc2)nn1	none (no result: DRD3 antagonist, GLP1R ag)
Cc1ccc(-n2c(Cl)c(Cl)nc(Cl)c2=O)cc1	GLP1R inv ag inconclusive, DRD3 antagonist -106.2, HEK293 tox 2.82µM
CCn1ccc2cc(S(=O)(=O)N3CCC(C(=O)NCc4ccc(OC(C)C)cc4)CC3)ccc21	GLP1R inv ag inconclusive (no result: DRD3 antagonist, GLP1R ag)
CCCCn1c(CNC(=O)C23CC4CC(CC(C4)C2)C3)nnc1SC(C)CC (stereo not given)	GLP1R inv ag 3.5µM, DRD3 antagonist inconclusive
CC(=O)N1c2ccccc2C(=O)OC1c1cccnc1 (stereo not given)	ClpP mod 28µM
CCC(=O)OCCNc1cc(Sc2nccn2C)c2nonc2c1[N+](=O)[O-]	DRD3 antagonist -101
CN(Cc1ccccc1)Cc1c[nH]c2ccccc12	GLP1R inv ag inconclusive, DRD3 antagonist -82
Brc1ccccc1CN1CCN(Cc2c[nH]c3ccccc23)CC1	GLP1R inv ag inconclusive, DRD3 antagonist -80.2, HEK293 tox inconclusive (no result: ClpP mod)
Cc1cccc(N2CCN(c3nc4ccc(C)cc4n4cnnc34)CC2C)c1 (stereo not given)	ClpP mod 31.6µM (no result: DRD3 antagonist, GLP1R ag)
COc1ccc(N2CCN(CCCn3c(=S)[nH]c4ncccc4c3=O)CC2)cc1	none
Cc1cccc(C)c1NC(=O)C(c1ccccc1OC(F)(F)F)N1CCN(C)CC1 (stereo not given)	ClpP mod inconclusive (no result: GLP1R ag)
O=C(CSc1ncnc2c1nnn2Cc1ccc(F)cc1)NCC1CCCO1 (stereo not given)	GLP1R inv ag 13µM, HEK293 tox inconclusive
COc1ccc(N2CCN(C(=O)c3cn(C4CCCCC4)c(=O)c4c3c3ccccc3n4C)CC2)cc1	GLP1R inv ag inconclusive (no result: DRD3 antagonist, GLP1R ag)
O=C(NCc1ccccc1F)c1cccc(NC(=O)N2CCSc3ncccc32)c1	ClpP mod inconclusive (no result: DRD3 antagonist, GLP1R ag)
CCCCC(O)(c1ccc(CC)cc1)C(CN1CCOCC1)c1ccccc1 (stereo not given)	GLP1R inv ag inconclusive, HEK293 tox inconclusive
CCOc1ccccc1OCCOCCN1CCN(Cc2ccccc2)CC1	GLP1R inv ag inconclusive, DRD3 antagonist inconclusive (no result: ClpP mod)
Cc1cc(C)cc(NC(=O)CSc2nccn2C2CCCC2)c1	none (no result: DRD3 antagonist, GLP1R ag)
COc1ccc(NC(=O)C2Cc3c(-c4cccc(NC(C)=O)c4)ccnc3O2)cc1 (stereo not given)	GLP1R inv ag inconclusive, DRD3 antagonist -58
CN(C)CCN(Cc1ccccc1)S(=O)(=O)c1ccc(-c2cc(C(F)(F)F)on2)s1	GLP1R inv ag inconclusive (no result: DRD3 antagonist, GLP1R ag)
CCc1ccc2c(c1)NC(=O)C2(C)Cc1ccccc1C#N (stereo not given)	GLP1R inv ag inconclusive
COC(=O)Cc1ccc(N(Cc2ccccc2F)S(=O)(=O)c2ccc(Cl)cc2)cc1	GLP1R inv ag inconclusive, DRD3 antagonist -56 (no result: ClpP mod)
C=CSc1sc(Cl)c(N2CCOCC2)c1[N+](=O)[O-]	none (no result: ClpP mod)
C[n+]1ccc(C(c2c[nH]c3ccccc23)c2cc[n+](C)c3ccccc23)c2ccccc21	none (no result: D3 ag, GLP1R inv ag, DRD3 antagonist, GLP1R ag, HEK293 tox)
NC(=O)N/N=C/c1ccccc1OC(=O)c1cc2ccccc2oc1=O	DRD3 antagonist -57.2
CCNC(=O)c1ccc2nc(CCc3ccccc3)oc2c1	none (no result: DRD3 antagonist, GLP1R ag)
COc1ccc([C@H]2CC(=O)C=C(c3ccc(F)cc3OCc3ccccc3)C2)cc1OC	D3 ag 73, GLP1R inv ag inconclusive, GLP1R ag inconclusive
CCc1nc(NCCN)c(C#N)c2c1CSC(C)(C)C2	ClpP mod 22.4µM, GLP1R inv ag inconclusive
COC(=O)c1c(C)cc(O)cc1O	none
CN(C)c1ccc(C(I)C(I)c2ccnc3ccccc23)cc1 (stereo not given)	none (no result: D3 ag, GLP1R inv ag, DRD3 antagonist, GLP1R ag, HEK293 tox)
CCn1cc(C(=O)NCCc2ccc(Cl)cc2)c(=O)c2cc(S(=O)(=O)N3CCC(C)CC3)ccc21	none (no result: DRD3 antagonist)
Cc1ccc(F)c(S(=O)(=O)NC(=O)C2(C)CCN2C(=O)c2sccc2C)c1 (stereo not given)	none
Cn1cnnc1SCc1ccc(C(=O)N/N=C(\CCC(=O)O)c2ccc(C(C)(C)C)cc2)cc1	DRD3 antagonist -54
CCOC(=O)C1CCCN(C(=O)c2cc(-c3ccco3)nc3ccccc23)C1 (stereo not given)	none
COc1ccccc1/C=C1\SC(N2CCC(C)CC2)=NC1=O	GLP1R inv ag inconclusive, DRD3 antagonist -65.5
O=C1NC[C@@H](CCCCN2C[C@H](Cc3ccccc3)N(Cc3ccccc3)C(=O)C2=O)N(CC2CCCCC2)C1=O	none
COc1ccccc1-n1cnc2cc(NCc3ccccc3O)ccc21	GLP1R inv ag inconclusive
Cc1cccnc1C(NC(=O)C1CCN(Cc2ccc(Oc3ccccc3)cc2)CC1)c1ccccc1 (stereo not given)	GLP1R inv ag inconclusive, DRD3 antagonist -81, HEK293 tox inconclusive
O=C(O)C1OC(Oc2cc3oc(-c4ccccc4)cc(=O)c3c(O)c2O)C(O)C(O)C1O (stereo not given)	D3 ag 32
O=C(NCCNC(=O)c1ccccc1)c1ccccc1	none
O=C(NCCN1CCOCC1)c1cccc(Cl)c1	none
COc1cc(CCc2ccccc2)c(C(=O)O)c(O)c1CC=C(C)C	ClpP mod inconclusive, GLP1R inv ag 10µM
Cc1ccc2c(CN(Cc3ccccc3)Cc3ccccc3)cc(=O)oc2c1	GLP1R inv ag inconclusive, DRD3 antagonist inconclusive
CC(C)(C)C(=O)Nc1nnc(SCC(=O)Nc2nccs2)s1	ClpP mod 20µM
CCCCc1ccc(NC(=O)Nc2cccnc2)cc1	GLP1R inv ag 7.08µM
COc1ccccc1-c1csc(C(O)(c2ccccc2)C(F)(F)F)n1 (stereo not given)	GLP1R inv ag inconclusive
O=[N+]([O-])c1cc(C(F)(F)F)cc([N+](=O)[O-])c1NCCNC(=S)Nc1ccc(Cl)c(Cl)c1	GLP1R inv ag 8.91µM, HEK293 tox inconclusive (no result: ClpP mod)
COc1ccccc1NC1=NCC(=O)N1Cc1ccccc1	none
CCCc1cc(=O)oc2cc(C)cc(OCC(=O)NC3CCN(Cc4ccccc4)CC3)c12	ClpP mod inconclusive
CC(=O)Nc1ccc(-c2nnc(SCc3ccccc3)n2C)cc1	none (no result: D3 ag, GLP1R inv ag, DRD3 antagonist, GLP1R ag, HEK293 tox)
